Screening data deposited in PubChem by National Center for Advancing Translational Sciences (NCATS).
FMDV antiviral: foot and mouth disease virus antiviral activity. FMDV antiviral cell-based qHTS. Potency, µM (highest dose often 57.9 µM), inactives show at the top dose activity change, negative = inhibition, actives largely listed as inhibitors. hit rate 1.2% among 410,000. AID 1159524; calls by dose curve; tested in HEK293T cells; also: read-out not given here; potency is read from the fitted curve at half-maximal effect; % is scaled to controls: 0 for no effect and ±100 for the full control effect; nearly all actives have a fitted effect of over 45% in size
Sm TGR inh: S. mansoni TGR enzyme inhibition. Q962Y6. purified TGR, DTNB reduction, TNB absorbance 405 nm. Potency, µM (highest dose often 114 µM), without a hit: at the top dose activity change, negative = inhibition, hits mostly inhibitors. hit rate 3% among 360,000. AID 485364; active = well fitted inhibition curve with a large enough effect; inconclusive = small, poorly fitted or top-dose-only effect; inactive = no such curve, though single readings can be large or run the other way; also: potency is read from the fitted curve at half-maximal effect; % is scaled to controls: 0 for no effect and ±100 for the full control effect; nearly all actives have a fitted effect of over 60% in size
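First, TGR (20 nM dispensed) and NADPH were mixed with compound. Second, a 15 min room-temperature incubation followed. Third, further NADPH and then DTNB were added to start the reaction. Finally, TNB absorbance was monitored kinetically.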
Shiga inhibitor: Shiga toxin inhibition; inhibition, % at 38.7 µM; Vero cells, Shiga toxin protein synthesis inhibition reporter; AID 2315; hit rate 9.2% among 290,000; in the data active = inhibition mostly above about 28%, no sharp cut-off; inactive = mostly below about 43%; also: 0% is about no effect
Cycloheximide cs: counter-screen hit for Shiga toxin inhibitors, cycloheximide | cell reporter, cycloheximide protein synthesis inhibition counterscreen | max response, % | hit rate 12% among 300,000 | AID 2314; in the data active = max response mostly above about 13%, no sharp cut-off; inactive = mostly below about 14%; also: read at 38.3 µM for the half of the compounds with a filed dose; 0% is about no effect
Active calls of the source: *; ? = inconclusive; . = not tested or not shown; [ ] = remark or other dose. Most compounds without a hit are left out; they make up all but 12% or so of the library.

SMILES | FMDV antiviral | Sm TGR inh | Shiga inhibitor | Cycloheximide cs
CC(=C/c1ccccc1)/C=N/NC(=O)c1cccs1 | 3% | 12% | 78* | 36*
CC(=O)c1cccc(NC(=O)NC2CCCc3ccccc32)c1 (stereo not drawn) | 12% | 8% | 17 | 0
CN(C)c1ccc(C(=O)NCc2ccc3c(c2)CCN3C(=O)c2ccccc2)cc1 | -12% | -2% | . | .
O=C(CSc1nc2ccccc2c(=O)n1CCCO)NCc1ccccc1 | 4% | 1% | 20 | 10
CCOc1ccc(CNc2ccc(N3CCCC3)cc2)cc1 | -16% | ? | 33 | 17*
COc1ccc(-c2cc(C)no2)cc1S(=O)(=O)N1CCN(c2ccc(C(C)=O)cc2)CC1 | 0% | 8% | . | .
COc1ccc(NC(=O)c2ccco2)cc1NC(=O)COc1ccc(Cl)c(C)c1 | -6% | -2% | . | .
Cc1onc(-c2ccccc2)c1C(=O)Nc1ccc(S(=O)(=O)N2CCCCC2)cc1 | -19% | 2% | -16 | -7
O=c1c2ccccc2nc(SCc2nc3ccccc3s2)n1CCCO | -34% | 0% | 137* | 46*
Cc1ccc2c(c1)N(C(=O)N1CCC(C(=O)NCc3ccco3)CC1)CC(C)O2 (stereo not drawn) | -17% | 3% | . | .
CCOC(=O)c1cnc2c(C)cc(Cl)cc2c1NCCCN1CCOCC1 | -7% | ? | -4 | 1
COc1cc2c(cc1OC)n(CC(=O)Nc1ccc(C)cc1C)c(=O)n1nc(-c3ccccc3)nc21 | -6% | 17% | . | .
COc1ccc(N2CCN(C(=O)CCS(=O)(=O)c3ccc(C)cc3)CC2)cc1 | 0% | 25µM* | -9 | -3
CC(=O)c1cccc(NC(=O)c2cnn3ccccc23)c1 | 47% | -4% | 59* | 89*
N/C(=N\OC(=O)c1cccc(Cn2cc(C(F)(F)F)ccc2=O)c1)c1ccc(Cl)cc1 | ? | 4% | 22 | 5
O=C(NC(=S)N1CCc2ccccc21)c1ccccc1Br | 7% | -15% | 96* | 25*
Cc1nn(-c2ccccc2)cc1/C=N/NC(=O)c1cccs1 | 0% | 5% | 102* | 44*
CC(C)(C)NC(=O)C(OC(=O)c1cccs1)c1ccc(F)cc1 (stereo not drawn) | 6% | -8% | -8 | 9
Cc1ccc(S(=O)(=O)N2CCN(Cc3cc(=O)n4nc(-c5ccccc5Cl)sc4n3)CC2)cc1 | 34% | 1% | . | .
C=C1C(=O)OC2C=C(CO)C3OC3C3OC3(C)CC(OC(=O)/C(=C/C)COC(C)=O)C12 (stereo not drawn) | 7.9µM* | . | . | .
Brc1ccc(C2Nc3cccc4cccc(c34)N2)o1 | . | ? | -9 | -3
Cn1nnnc1SCCCNCc1ccccc1OCc1ccc(Cl)cc1 | 0% | -2% | . | .
O=C(CCCSc1nc2ccccc2s1)NC1=NCCS1 | -11% | -13% | 0 | 18*
O=C(c1ccc2c(c1)N(Cc1ccc(Cl)cc1)C(=O)c1ccccc1S2(=O)=O)N1CCOCC1 | 14% | -7% | . | .
CC(C)Nc1nc(Cl)nc(NCCOc2ccccc2)n1 | 27% | 1% | 20 | 18
SMILES | FMDV antiviral | Sm TGR inh | Shiga inhibitor | Cycloheximide cs
Cc1c(Cl)cccc1NC(=O)Cn1c(=O)n(Cc2ccco2)c(=O)c2sc3ccccc3c21 | -3% | -26% | . | .
COCCn1c(C)cc(C(=O)CSc2cc(C)c3ccccc3n2)c1C | 10% | -7% | 14 | 11
CCN1CCN(C(=O)CCc2nnc(CCc3ccc(OC)cc3)o2)[C@@H](C)C1=O | 20% | 0% | 30 | 23*
COc1cc(C(=O)NCC(=O)N/N=C/c2cccc(OC(=O)c3ccco3)c2)cc(OC)c1OC | 10% | -6% | 56 | 15*
NNC(=O)c1sc(-c2ccc(Cl)cc2)cc1N | 25% | -11% | 66* | 45*
COc1ccc(CCN(C)C(=O)Cc2ccc(-c3ccccc3)cc2)cc1OC | ? | -12% | -7 | 22*
COc1ccccc1-c1cc(C(=O)N2CCCC2)no1 | 14% | 8% | 84* | 34*
COc1cccc(NC(=O)Cn2c(=O)n(-c3ccccc3)c(=O)c3ccc(C(=O)NCc4ccc5c(c4)OCO5)cc32)c1 | 21% | -6% | . | .
Cc1ccc(O)c(C(=O)c2cnn(-c3ccccc3)c2)c1 | 4% | -18% | 108* | 27*
O=C(Nc1ccc(CN2CCCCC2)cc1)Nc1ccccc1Cl | 23% | 0% | 53* | 32*
CC(C)(C)c1cc(NC(=O)c2ccc(OC3CCCC3)cc2)no1 | -23% | 3% | 18 | 3
COc1ccccc1CNc1ccc(-c2nc(-c3ccccn3)no2)cc1[N+](=O)[O-] | 44% | -7% | . | .
Cc1cccc(NC(=S)N/N=C(\c2ccccc2)C(C)C)c1 | 52% | 7% | 55* | 26*
CCc1ccc(NC(=O)CSC2=Nc3ccccc3C3=NC(CCC(=O)NCCc4ccccc4)C(=O)N23)cc1 (stereo not drawn) | -27% | -2% | . | .
O=C(c1ccncc1)N1CCC[C@@]2(CCN(Cc3ccncc3)C2)C1 | 3% | . | . | .
COc1ccc(-n2ccnc(NCc3ccc(Cl)cc3)c2=O)cc1 | ? | -2% | . | .
O=c1c2ccccc2nc(SCc2cn3ccsc3n2)n1-c1ccccc1F | ? | 6% | 41* | 30*
O=C(NNC1=C(C(=O)C(F)(F)F)CCC1)c1ccc(Cl)cc1 | . | 2% | 86* | 18*
Cc1cc(C)n(CC(C)NC(=O)c2cc(COc3c(F)cccc3F)on2)n1 (stereo not drawn) | -5% | -8% | -11 | 5
COc1ccc(N(C(=O)c2ccncc2)S(=O)(=O)c2cccc([N+](=O)[O-])c2)cc1 | -4% | 32µM* | 25 | -2
CCNc1ncc2nc(-c3ccc(F)cc3)c(=O)n(-c3ccc(OC)cc3)c2n1 | -17% | . | . | .
Cc1ccc(C(=O)NC(C#N)=C(Cl)Cl)cc1 | ? | . | 40 | 20
COc1ccccc1CNC(=O)CC(c1ccc(C)cc1)N1Cc2ccccc2C1=O (stereo not drawn) | 44% | 14% | . | .
O=C(c1ccco1)c1nnn(Cc2ccccc2)c1-c1ccccc1 | -13% | 32µM* | 21 | 11
CCOC(=O)c1cccc(NC(=O)Nc2ccc(OCC)cc2)c1 | 11% | 15% | 108* | 39*
SMILES | FMDV antiviral | Sm TGR inh | Shiga inhibitor | Cycloheximide cs
COc1ccc(OC)c(Nc2ncnc3c2nc2n3CCCC2)c1 | 5% | 3% | . | .
CN(C)/C=C/C(=O)c1ccccc1 | 11% | -26% | 63* | 41*
CCCC(=O)N1CCc2cc(OC)c(OC)cc2C1COc1ccc2c(C)cc(=O)oc2c1 (stereo not drawn) | -29% | 7% | . | .
Cn1c2ccccc2c(=O)c2ccc(F)cc21 | 41% | 6% | 18 | 16*
CC(C)CCC[C@@H](C)[C@H]1CC[C@H]2[C@@H]3CC=C4CC(O)CC[C@]4(C)[C@H]3CC[C@]12C (stereo partly drawn) | . | . | 11 | 4
Cc1cc(C(=O)CN2C(=O)c3ccccc3C2=O)c(C)n1Cc1cccs1 | -7% | -23% | 12 | 26*
